The other results are listed elsewhere or left out. Values without a mark were called inactive.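 The calls were made as follows: active = mean percent activation over triplicates above a cutoff set from solvent-only control plates; inactive = the rest.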

The source of these data is PubChem BioAssay AID434985 (The Scripps Research Institute Molecular Screening Center, 2010).

In this assay the target is Oxytocin receptor (Homo sapiens) (UniProt P30559). The assay can be described thus: enhancers of OXTR calcium response, retest – fluorescence, CHO-OTR cells, triplicate, confirmation (AID 434985).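 Also: compounds tested in the presence of an EC15 dose of oxytocin; 0% = EC15 oxytocin with DMSO and 100% = EC100 oxytocin with DMSO.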 The note with it: Fluo-8 calcium fluorescence, potentiation, at 3 µM, hits give high values, scaled from low-dose to maximal oxytocin.
Sequence of Oxytocin receptor (Homo sapiens) (P30559 whole entry, looked up): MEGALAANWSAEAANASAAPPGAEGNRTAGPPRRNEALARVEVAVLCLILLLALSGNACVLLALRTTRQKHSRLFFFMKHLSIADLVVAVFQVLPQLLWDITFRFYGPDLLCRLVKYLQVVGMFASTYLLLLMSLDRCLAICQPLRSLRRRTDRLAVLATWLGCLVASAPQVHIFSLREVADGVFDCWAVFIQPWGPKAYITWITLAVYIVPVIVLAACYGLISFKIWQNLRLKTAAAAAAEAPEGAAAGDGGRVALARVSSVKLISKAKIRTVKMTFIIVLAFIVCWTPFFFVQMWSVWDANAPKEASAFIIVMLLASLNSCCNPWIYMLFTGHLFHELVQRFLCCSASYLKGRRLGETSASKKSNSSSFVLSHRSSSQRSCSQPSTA
Regarding `Cc1ccc(OCC(O)CN2CCN(CC(O)COc3ccc(C)cc3Cl)CC2)c(Cl)c1` (configuration not stated), the activation was -3.49%. For the compound `COCCn1c(CN(Cc2ccccc2)Cc2ccccc2)nc2c1c(=O)n(C)c(=O)n2C`, the activation was -1.46%. Under `COc1cc2c(cc1OC)C(c1ccc(C)o1)CC(=O)N2` (configuration not stated) stands -4.74%; under `CCCCNc1c(-c2ccc(OC)c(Sc3ccc(OC)cc3)c2)nc2ccc(Cl)cn12`, -4.15%; under `CCCCn1c(N)c(N2CCOCC2)c(=O)n(CC(=O)NCCc2ccccc2)c1=O`, -3.12%. As for `CNc1nnc(-c2ccco2)s1`, the activation was -4.03%.

For the compound `Cc1cc(C)cc(NC(=O)CSc2ccccc2)c1`, the activation is -0.71%.
